Growth inhibition, inhibition and outcome data for 20 compounds are collected here from PubChem BioAssay.

As a reminder, the inhibition is the drop in the measured response relative to a control, in per cent.

Several values for one entry are separate records, joined by “and”; a condition that tells them apart may be missing. Identical values can stand only once. A number with no mark means an inactive call. For some of these results: Potency and affinity values are given separately. Activity calls are given as the source filed them. Unless noted, how the calls were made is not given here.

A short description of assay [1]: antimalarial activity against Dd2 strain (AID 2302;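 active means growth inhibition above 50% at the single 2 µM test dose, taken to imply half-maximal potency below 2 µM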;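 further: 0% = DMSO untreated growth and 100% = chloroquine plus artemisinin killed control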). As to conditions: P. falciparum Dd2 in RBCs, LDH growth readout, 72 h; at 2 µM; active compounds read high.
Assay [2] can be described thus: human hepatoma cell viability loss – ATP luminescence, cytotoxicity control for P. falciparum antimalarial project, primary screen (AID 2303;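 active means inhibition above 50%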;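 further: 0% = DMSO wells and 100% = digitonin-killed cells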). As to conditions: HepG2 viability, 24-48 h, at 10 µM, active compounds read high.
Assay [3] has as its target L-lactate dehydrogenase (Plasmodium falciparum (isolate CDC / Honduras)) (UniProt Q27743). In words: PfLDH activity inhibition – cell lysate, 3D7 strain, counter-screen for P. falciparum growth inhibition project (AID 2304).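 Further: 0% = vehicle and 100% = reference inhibitor.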 The conditions noted are these: P. falciparum 3D7 crude extract, LDH APAD/NBT absorbance; at 2 µM; active compounds read high. For orientation: The purpose of a counterscreen is to sort out artefacts and off-target activity.

Assay [4] in a line: inhibition of 3D7 malaria parasite growth – strain 3D7 (AID 2306).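 Further: 0% = DMSO wells and 100% = chloroquine plus artemisinin control wells.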 The conditions noted are these: P. falciparum 3D7 erythrocytic growth, LDH absorbance, 72 h; at 2 µM; active compounds read high.
The target of assay [5] is Calcium-dependent protein kinase 1 (Plasmodium falciparum (isolate 3D7)) (UniProt P62344). In words: PfCDPK1 kinase inhibitors, biochemical, TCAMS library (AID 1159585; cut-off not given, nearly all actives have IC50 up to about 0.98 µM;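 further: inhibitors leave more ATP so luminescence rises with inhibition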). The conditions noted are these: recombinant PfCDPK1, Kinase-Glo ATP depletion luminescence.
Assay [6] has as its target Plasmodium falciparum protein kinase 6 (PK6, PF3D7_1337100) (UniProt Q8IDW1). The experiment in a line: PfPK6 kinase inhibitors, biochemical, TCAMS library (AID 1159586). As to conditions: recombinant PfPK6, Kinase-Glo ATP depletion luminescence. Background: Kinase-Glo reads ATP consumption through a luciferase reaction.
For assay [7], the target named is Protein kinase 7 (PK7), Plasmodium falciparum 3D7 (PF3D7_0213400) (UniProt Q7YTF7). The experiment in a line: inhibition of Plasmodium PK7 catalytic activity – biochemical, TCAMS antimalarial set, Kinase-Glo luminescence (AID 1159587). The conditions noted are these: recombinant PfPK7, Kinase-Glo ATP depletion luminescence.
Assay [8] deals with Calcium-dependent protein kinase 4 (Plasmodium falciparum (isolate 3D7)) (UniProt Q8IBS5). The experiment in a line: PfCDPK4 kinase inhibitors, biochemical, TCAMS library (AID 1159588; cut-off not given, nearly all actives have IC50 up to about 0.91 µM). The conditions noted are these: recombinant PfCDPK4, Kinase-Glo ATP depletion luminescence.
Calcium-dependent protein kinase 4 (Plasmodium falciparum (isolate 3D7)), sequence (Q8IBS5 whole entry, looked up): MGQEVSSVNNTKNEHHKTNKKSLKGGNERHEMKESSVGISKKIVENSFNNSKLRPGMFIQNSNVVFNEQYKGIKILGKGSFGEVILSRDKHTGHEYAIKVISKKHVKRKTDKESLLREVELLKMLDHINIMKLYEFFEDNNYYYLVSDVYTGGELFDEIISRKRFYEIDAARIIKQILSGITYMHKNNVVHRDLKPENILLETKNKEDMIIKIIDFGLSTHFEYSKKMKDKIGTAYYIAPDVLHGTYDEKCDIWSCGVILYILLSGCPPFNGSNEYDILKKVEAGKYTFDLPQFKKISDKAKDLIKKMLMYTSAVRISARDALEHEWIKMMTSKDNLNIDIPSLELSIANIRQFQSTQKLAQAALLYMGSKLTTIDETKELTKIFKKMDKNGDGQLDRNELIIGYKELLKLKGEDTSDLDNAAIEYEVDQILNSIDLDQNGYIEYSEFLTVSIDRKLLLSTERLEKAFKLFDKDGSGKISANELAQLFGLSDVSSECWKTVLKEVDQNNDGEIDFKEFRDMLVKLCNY

Calcium-dependent protein kinase 1 (Plasmodium falciparum (isolate 3D7)), sequence (P62344 whole entry, looked up): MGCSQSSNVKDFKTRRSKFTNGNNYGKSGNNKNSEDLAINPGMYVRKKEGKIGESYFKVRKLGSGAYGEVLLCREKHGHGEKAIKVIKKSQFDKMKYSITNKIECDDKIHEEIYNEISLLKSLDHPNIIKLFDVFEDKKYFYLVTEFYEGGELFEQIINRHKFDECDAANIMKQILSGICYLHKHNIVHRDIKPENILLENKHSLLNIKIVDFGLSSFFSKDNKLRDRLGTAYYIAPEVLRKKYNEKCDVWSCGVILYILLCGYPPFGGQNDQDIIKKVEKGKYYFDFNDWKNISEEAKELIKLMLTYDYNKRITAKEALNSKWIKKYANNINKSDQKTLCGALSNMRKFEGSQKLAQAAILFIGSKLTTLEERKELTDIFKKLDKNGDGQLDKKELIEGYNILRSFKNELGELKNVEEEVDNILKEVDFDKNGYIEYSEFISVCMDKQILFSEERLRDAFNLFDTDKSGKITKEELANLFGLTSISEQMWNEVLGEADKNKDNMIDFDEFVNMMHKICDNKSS
Protein kinase 7 (PK7), Plasmodium falciparum 3D7 (PF3D7_0213400), sequence (Q7YTF7 1-343): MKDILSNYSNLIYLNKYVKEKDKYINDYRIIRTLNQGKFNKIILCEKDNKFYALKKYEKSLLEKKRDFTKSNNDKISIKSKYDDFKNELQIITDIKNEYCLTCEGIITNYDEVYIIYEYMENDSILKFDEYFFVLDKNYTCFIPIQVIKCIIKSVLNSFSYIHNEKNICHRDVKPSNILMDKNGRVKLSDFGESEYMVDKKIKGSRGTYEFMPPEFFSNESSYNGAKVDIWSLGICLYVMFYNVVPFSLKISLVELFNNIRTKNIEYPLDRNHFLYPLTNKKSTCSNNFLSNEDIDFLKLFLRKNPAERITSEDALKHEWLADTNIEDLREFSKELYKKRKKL
Plasmodium falciparum protein kinase 6 (PK6, PF3D7_1337100), sequence (Q8IDW1 1-305): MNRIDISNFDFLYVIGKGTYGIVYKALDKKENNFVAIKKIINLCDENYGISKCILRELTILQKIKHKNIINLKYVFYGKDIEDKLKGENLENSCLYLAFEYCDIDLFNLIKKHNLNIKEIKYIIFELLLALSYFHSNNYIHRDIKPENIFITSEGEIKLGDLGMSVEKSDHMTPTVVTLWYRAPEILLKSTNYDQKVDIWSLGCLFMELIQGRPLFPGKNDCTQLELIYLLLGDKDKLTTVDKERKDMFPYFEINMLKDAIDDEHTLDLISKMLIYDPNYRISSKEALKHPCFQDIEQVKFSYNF
L-lactate dehydrogenase (Plasmodium falciparum (isolate CDC / Honduras)), sequence (Q27743 whole entry, looked up): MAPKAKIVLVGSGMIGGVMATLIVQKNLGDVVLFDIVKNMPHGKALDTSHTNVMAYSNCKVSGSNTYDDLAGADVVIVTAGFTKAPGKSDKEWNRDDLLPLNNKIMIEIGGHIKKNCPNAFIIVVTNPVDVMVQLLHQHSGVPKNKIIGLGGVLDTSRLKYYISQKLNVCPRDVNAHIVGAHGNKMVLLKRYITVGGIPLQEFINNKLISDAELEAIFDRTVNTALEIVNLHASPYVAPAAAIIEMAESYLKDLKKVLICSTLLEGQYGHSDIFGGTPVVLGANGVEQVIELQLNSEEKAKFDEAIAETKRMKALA

For the compound `CCNc1cc(C(=O)N[C@@H](Cc2ccc(F)c(F)c2)[C@H](O)CNCc2cccc(OC)c2)cc(N2CCCCS2(=O)=O)c1`, the values for the growth inhibition in assay [1] and in assay [4] were 85% (active) and 99% (active), respectively. For the same compound, the inhibition is 4% in assay [2] and -7% in assay [3]. In addition, the result in assay [5], in assay [6], in assay [7] and in assay [8] was inactive.

Take `CCCC(C)Nc1nc(C)cc(N[C@@H](CC(C)C)C(=O)NCCOc2ccccc2)n1` (stereo not given in full): the growth inhibition is 28% in assay [1] and 93% (active) in assay [4]. Besides, the inhibition in assay [2] is 15%; in assay [3] it was 1%. Moreover, the outcome in assay [5], in assay [6], in assay [7] and in assay [8] was inactive.

Consider `O=C(NCCCCCN1CCC(c2c[nH]c3ccccc23)CC1)Nc1ccc(I)cc1`, for which the growth inhibition is -1% in assay [1] and 100% (active) in assay [4]. Further, the values for the inhibition in assay [2] and in assay [3] were 51% (active) and 2%, respectively. Moreover, the outcome in assay [5], in assay [6], in assay [7] and in assay [8] was inactive.

Consider `CCCC(C)NC(=O)C(N)Cc1cccc(I)c1` (stereo not given), for which the values for the growth inhibition in assay [1] and in assay [4] were 65% (active) and 95% (active), respectively. In addition, the inhibition in assay [2] is 11%; in assay [3], 0%. Further, the outcome in assay [5], in assay [6], in assay [7] and in assay [8] was inactive.

Consider `Cc1nc(-c2ccc(-c3ccc(NC(=O)c4coc5ccc(N6C[C@@H](C)N[C@@H](C)C6)cc45)cc3)c(C)c2)no1`, for which the growth inhibition is 88% (active) in assay [1] and 101% (active) in assay [4]. Further, the inhibition in assay [2] and in assay [3] was 1% in each case. The result in assay [5], in assay [6], in assay [7] and in assay [8] was inactive.

As to `Oc1ccc(OCc2ccccn2)cc1`, the growth inhibition in assay [1] is 0%; in assay [4], 98% (active). The inhibition in assay [2] was 5%; in assay [3], 2%. For the same compound, the outcome in assay [5], in assay [6], in assay [7] and in assay [8] was inactive.

With `NOCCCOc1ccc(Cl)cc1`, the growth inhibition in assay [1] is 0%; in assay [4], 98% (active). Besides, the inhibition is 12% in assay [2] and 0% in assay [3]. For the same compound, the outcome in assay [5], in assay [6], in assay [7] and in assay [8] was inactive.

`Cc1cc(N[C@@H](Cc2ccccc2)C(=O)NCCc2ccccc2)nc(NCCc2ccc(F)cc2)n1`: the results for the growth inhibition in assay [1] and in assay [4] were 89% (active) and 99% (active), respectively. In addition, the inhibition in assay [2] is 9%; in assay [3], 2%. The outcome in assay [5], in assay [6], in assay [7] and in assay [8] was inactive.

Turning to `c1ccc(Oc2cccc(Nc3ccnc4ccccc34)c2)cc1`, the values for the growth inhibition in assay [1] and in assay [4] were 14% and 95% (active), respectively. Besides, the inhibition is 48% in assay [2] and 6% in assay [3]. In addition, the outcome in assay [5], in assay [6], in assay [7] and in assay [8] was inactive.

As to `C[C@@H]1CN(c2nc(NCCc3ccc(O)cc3)nc(NCc3ccccc3-c3ccc(C(F)(F)F)cc3)n2)C[C@H](C)N1`, the growth inhibition in assay [1] was 68% (active); in assay [4], 100% (active). Further, the inhibition in assay [2] is 24%; in assay [3], 7%. Also, the result in assay [5], in assay [6], in assay [7] and in assay [8] was inactive.

As to `O=C(Nc1cc(Cl)ccc1O)c1ccc(Oc2ccc(C(=O)Nc3cc(Cl)ccc3O)cc2)cc1`, the figures for the growth inhibition in assay [1] and in assay [4] were 91% (active) and 97% (active), respectively. For the same compound, the results for the inhibition in assay [2] and in assay [3] were 32% and -3%, respectively. Also, the outcome in assay [5], in assay [6], in assay [7] and in assay [8] was inactive.

Take `CC(C)C(C)(C#N)NC(=O)CSc1nc2ccc([N+](=O)[O-])cc2s1` (stereo not given): the growth inhibition in assay [1] is 81% (active); in assay [4] it was 95% (active). The inhibition was -11% in assay [2] and 3% in assay [3]. The outcome in assay [5], in assay [6], in assay [7] and in assay [8] was inactive.

Consider `CC(C)(C)OC(=O)N(Cc1cc(-n2nnnc2C(F)(F)F)ccc1O)[C@H]1CCCN(C(=O)OC(C)(C)C)[C@H]1c1ccccc1`, for which the growth inhibition in assay [1] was 66% (active); in assay [4] it was 98% (active). In addition, the inhibition in assay [2] is 14%; in assay [3] it was -5%. The outcome in assay [5], in assay [6], in assay [7] and in assay [8] was inactive.

Take `O=C(C=Cc1cn(-c2ccccc2)nc1-c1cccs1)N1CCN(c2ccncc2)CC1`: the figures for the growth inhibition in assay [1] and in assay [4] were 61% (active) and 100% (active), respectively. For the same compound, the inhibition was 31% in assay [2] and 1% in assay [3]. For the same compound, the result in assay [5], in assay [6], in assay [7] and in assay [8] was inactive.

In the case of `Cc1ccc(NCc2cccc(F)c2)cc1S(=O)(=O)N[C@@H]1CCN(C#N)C1`, the growth inhibition in assay [1] was 83% (active); in assay [4], 89% (active). In addition, the inhibition is 13% in assay [2] and -2% in assay [3]. Also, the outcome in assay [5], in assay [6], in assay [7] and in assay [8] was inactive.

As for `c1ccc(COc2ccc(C3CCCCC3)cc2)nc1`, the growth inhibition in assay [1] was 1%; in assay [4] it was 99% (active). The inhibition in assay [2] and in assay [3] was 0% in each case. In addition, the outcome in assay [5], in assay [6], in assay [7] and in assay [8] was inactive.

As to `Fc1ccccc1COc1ccc(Nc2ncnc3ccc(I)cc23)cc1Cl`, the growth inhibition in assay [1] is 37%; in assay [4] it was 90% (active). Moreover, the results for the inhibition in assay [2] and in assay [3] were 17% and -4%, respectively. Also, the outcome in assay [5], in assay [6], in assay [7] and in assay [8] was inactive.

With `N#Cc1ccc2c(c1)CN(CCC1CCC(NC(=O)/C=C/c3c[nH]c4ccccc34)CC1)CC2` (stereo not given), the growth inhibition in assay [1] was 24% and 27%; in assay [4] it was 92% (active) and 97% (active). For the same compound, the inhibition is 10% and 20% in assay [2]; -3% and -9% in assay [3]. For the same compound, the result in assay [5], in assay [6], in assay [7] and in assay [8] was inactive.

On to `COc1ccc(NC(=O)NC2CCN(CCCOc3ccnc4cc(Cl)ccc34)C2)cc1OC` (stereo not given), for which the growth inhibition in assay [1] was 16%; in assay [4], 90% (active). The values for the inhibition in assay [2] and in assay [3] were 6% and 1%, respectively. For the same compound, the result in assay [5], in assay [6], in assay [7] and in assay [8] was inactive.

`O=C(Nc1ccc(C(F)(F)F)cc1)Nc1ccccc1N1CCNCC1`: the growth inhibition in assay [1] is 69% (active); in assay [4], 94% (active). For the same compound, the inhibition was 39% in assay [2] and 4% in assay [3]. Further, the result in assay [5], in assay [6], in assay [7] and in assay [8] was inactive.
